Bioassay records (PubChem BioAssay)
Hits are enriched below; roughly 1.2% of the tested compounds scored in any of these assays.
CASP6 VEID inh: blocks human caspase-6 cleavage activity | P55212 | purified caspase-6, Z-VEID-R110 cleavage fluorescence | inhibition, % at 12.5 µM | actives 0.53% (n = 350,000) | AID 686996;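 active means mean inhibition across replicates at least about 35%, with every replicate also reaching that limit, limit read from the data; inconclusive means only one of the two criteria met; inactive means neither criterion met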;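 further: 0% = median of neutral control wells and 100% = no fluorescence left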
Target sequence (P55212 24-179 limits assumed): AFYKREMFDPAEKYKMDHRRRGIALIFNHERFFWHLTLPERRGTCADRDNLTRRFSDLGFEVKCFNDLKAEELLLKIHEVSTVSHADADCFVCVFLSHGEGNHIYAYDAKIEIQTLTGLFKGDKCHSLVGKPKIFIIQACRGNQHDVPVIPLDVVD
Target sequence (P55212 194-293 limits assumed): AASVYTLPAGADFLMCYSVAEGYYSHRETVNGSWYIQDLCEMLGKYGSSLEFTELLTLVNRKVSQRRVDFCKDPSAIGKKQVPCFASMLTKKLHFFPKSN
RAD52 anneal inh: RAD52 (human) annealing inhibition | P43351 | recombinant RAD52 DNA annealing, FRET fluorescence | inhibition, % at 18.7 µM | actives 0.46% (n = 360,000);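 active means every replicate showing at least 50% inhibition; inconclusive means mean inhibition at least 50% but not in every replicate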
Glyco luc inh: N-linked glycosylation inhibition; reporter increase, % at 12.5 µM; D54 ERlucT glycosylation luciferase reporter, 24 h; percent of 100 nM tunicamycin response; actives 0.23% (n = 360,000);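 active means mean luciferase reporter signal, scaled so untreated is 0 and the glycosylation-blocking control 100, at or above a set limit in every replicate; inconclusive means mean reaches the limit but not every replicate does; inactive means mean below the limit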;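 further: luciferase carries N-glycosylation sites so blocking glycosylation raises the light; 0% = median of neutral control wells and 100% = median of 100 nM tunicamycin wells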
RAD54 inh: RAD54 (human) branch migration inhibition; RAD54 Holliday junction branch migration, FAM/BHQ fluorescence; inhibition, % at 10.4 µM; actives 0.14% (n = 360,000); AID 602329;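 active means mean normalized replicate activity at least 40 and at least half of replicates scoring 40 or more; inconclusive means only one of the two criteria met; inactive means mean below 40 and under half of replicates reaching 40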;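 further: 0% = median of neutral control wells and 100% = median of positive control wells; inhibitors cause a drop in the FAM fluorescence signal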
NSD2 HMT inh: blocks human histone methyltransferase NSD2. AID 743445. actives 0.54% (n = 310,000). NSD2 peptide methylation, AlphaScreen, 120 min. inhibition, % at 12.5 µM. O96028; in the data active means inhibition above about 50%
Rad54 DNA ctr: counter-screen for Rad54 inhibitors: DNA binding compounds; actives 8% (n = 460); AC50, µM (titrated, usually from 35 µM), for inactives: at the highest dose activity change, negative = DNA binding; Acridine orange-DNA displacement, fluorescence polarization, 20 min; shares compounds with RAD54 inh; AID 651673;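 active means signal drop giving an AC50 within twice the top valid tested concentration of each sample, actives reach about 35 µM in these data; inactive means activity opposite to expected, plus the rest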;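 further: polarization loss reports compound binding to salmon sperm DNA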
Active calls of the source: *; i = inactive; u = inconclusive; x = not tested or not shown.

SMILES	CASP6 VEID inh	RAD52 anneal inh	Glyco luc inh	RAD54 inh	NSD2 HMT inh	Rad54 DNA ctr
CN(C)c1cc(NC(=O)CNC(C)(C)C)c2ccccc2n1	-5	28	6	76*	2	-11%
O=c1c2ccccc2oc2cc(NCCCN3CCOCC3)ccc12	-1	29	-5	66*	x	-16%
O=C(O)c1ccc(N=Nc2c(O)[nH]c3ccc(Br)cc23)cc1	-1	-81	11	3	4	x
Cc1cc([N+](=O)[O-])cc2ncccc12	x	x	0	x	-3	x
CCc1nc(Nc2ccncc2)c2oc3ccccc3c2n1	x	x	-4	66*	x	-19%
CCN(CC)CCCNc1nc2cc(OC)c(OC)cc2c2nc(-c3ccccc3)nn12	x	x	41*	106*	x	0%
COc1ccc(S(=O)(=O)N(C)C[C@H]2Oc3ccc(NC(=O)CCCN(C)C)cc3C(=O)N([C@@H](C)CO)C[C@H]2C)cc1	4	-8	x	7	x	x
CSc1nc(SCC(=O)NCc2ccco2)c2sc3nc(C(C)C)c4c(c3c2n1)CCC4	x	x	x	x	2	x
CCN(CC)CCSc1nnc2c3cc(C)ccc3n(Cc3ccccc3)c2n1	0	35	-6	u	17	2%
CCN(CC)CCOc1c(Br)ccc2c1sc1nc3n(c(=O)c12)CCC3	x	x	67*	86*	43	-8%
O=C(O)CCNC(=O)c1ccccc1	-2	-3	-1	0	x	x
Nc1ccc(-c2nc3c(ccc4ccccc43)[nH]2)cc1	4	-14	8	50*	11	-5%
CCn1c(=O)c2cc(C(=O)NCCN(C)C)sc2c2ccccc21	x	26	16	53*	2	-10%
CCN(CC)CCCNc1nc(-c2ccccc2)nc2ccccc12	x	x	8	85*	15	-8%
CCCCN(CC)CCCNC(=O)c1cc2c(=O)n(C)c3ccccc3c2n1C	-19	40	22	61*	x	-13%
Cn1c(C(=O)NCCN2CCCCCC2)cc2c(=O)n(C)c3ccccc3c21	-14	38	3	56*	x	-6%
O=C(Nc1nnc(COc2ccc(F)cc2)s1)c1ccco1	2	-20	-1	u	-3	-6%
COc1cc(OC)c(C(=O)OCC(=O)Nc2c(C)n(C)n(-c3ccccc3)c2=O)cc1OC	-1	-3	0	x	0	x
Cc1c(Cl)ccc(S(=O)(=O)NCCCn2ccnc2)c1Cl	-22	0	0	u	1	-9%
O=C(O)/C(=C\c1ccc(Cl)c([N+](=O)[O-])c1)c1ccc(S(=O)(=O)N2CCCCC2)s1	31	-20	1	x	7	x
C[C@@H]1CN([C@@H](C)CO)C(=O)Cc2cc(NC(=O)Cc3cn(C)c4ccccc34)ccc2O[C@H]1CN(C)Cc1ccc(-c2ccccc2)cc1	2	-7	x	x	x	x
COc1ccccc1Nc1nc(NCC2CCCO2)c2ccccc2n1 (stereo not given)	5	-2	-3	67*	-10	-10%
COc1cc2nc(N(C)C)nc(N)c2cc1OC	x	x	48*	94*	-1	i
CCN(CC)CCCNc1nc2cc(OC)c(OC)cc2c2nc(-c3cccnc3)nn12	x	x	11	115*	43	-8%
COc1ccc(N2C(=O)CSC23CCCCC3)cc1	x	x	1	u	0	-9%
SMILES	CASP6 VEID inh	RAD52 anneal inh	Glyco luc inh	RAD54 inh	NSD2 HMT inh	Rad54 DNA ctr
C[C@H]1CN([C@@H](C)CO)C(=O)c2cc(NC(=O)Cn3cnnn3)ccc2O[C@@H]1CN(C)Cc1ccc(C(=O)O)cc1	4	-1	x	5	x	x
O=C(N[C@H]1C[C@@H]2O[C@@H](CO)CC[C@@H]2O[C@@H]1CCc1ccc(C#CC2CC2)cc1)c1cccc(F)c1	2	-9	x	x	x	x
Cc1cccn2c(=O)c3cc(C(=O)NCC4CCCO4)c(=N)n(C4CCCCC4)c3nc12 (stereo not given)	-2	-52	1	u	4	-5%
CCCN(CCC)CCCNC(=O)c1cc2c(=O)[nH]c3ccccc3c2s1	-8	10	4	51*	29	-14%
CCn1cc(C(=O)NCCN(C)C)c(=O)c2cc(F)c(N3CCN(C)CC3)cc21	-10	-28	5	59*	6	-13%
Cc1noc(C)c1S(=O)(=O)Nc1ccc2c(c1)C(=O)N([C@@H](C)CO)C[C@@H](C)[C@@H](CN(C)Cc1ccc(C(F)(F)F)cc1)OCCCC[C@@H](C)O2	0	20	x	-6	x	x
CO[C@H]1CN(C)C(=O)c2cc(NC(=O)C3CC3)ccc2OC[C@H](C)N(C(=O)c2cnccn2)C[C@@H]1C	0	7	x	-2	x	x
COc1ccc2c3c([nH]c2c1)[C@H](CO)N(C(=O)NC1CCCC1)CC31CN(S(C)(=O)=O)C1	x	19	x	x	x	x
NNC(=O)c1oc2nc(-c3cccs3)cc(-c3ccco3)c2c1N	3	-10	51*	u	1	-3%
CCOC(=O)CSc1n[nH]c(=S)s1	-1	-10	2	x	-4	x
CCOCCCNC(=S)Nc1ccc2nc(N3CCCC3)cc(C)c2c1	x	x	0	60*	9	-8%
COc1ccc(NC(=O)c2cccnc2)cc1	-1	-10	1	-6	0	x
CCOCCCn1c(=N)c(C(=O)NCCN2CCOCC2)cc2c(=O)n3cccc(C)c3nc21	x	x	-2	69*	x	-15%
CC(C)NC(=O)N(C)C[C@@H]1Oc2ccc(NS(C)(=O)=O)cc2CC(=O)N([C@H](C)CO)C[C@@H]1C	-3	-4	x	12	x	x
CCOC(=O)c1c(C)n(C)c2ccc(OCC(O)CN3CCN(C)CC3)cc12 (stereo not given)	-41	1	2	u	x	-14%
Cc1ccccc1OCC(O)CN1CCN(CCN2C(=O)c3cccc4cccc(c34)C2=O)CC1 (stereo not given)	-5	1	20	x	2	x
CCOC(=O)C(C)(C)Sc1ncnc2nc[nH]c12	x	x	0	-2	2	x
COc1ccc(CNCc2ccco2)cc1OCc1ccccc1	x	x	-3	5	x	x
CC1CCN(CCCNC(=O)c2cc3c(=O)n(C)c4ccccc4c3n2C)CC1	-34	27	18	59*	x	-17%
CCN(CC)S(=O)(=O)c1ccc(Cl)c(C(=O)Nc2nnc(C)s2)c1	x	x	0	u	0	-8%
C[C@@H]1CCCCO[C@@H](CN(C)Cc2ccc(C(=O)O)cc2)[C@H](C)CN([C@@H](C)CO)C(=O)c2cc(NS(=O)(=O)c3ccc(F)cc3)ccc2O1	-1	21	x	-7	x	x
CSC1=N/C(=C\c2ccccc2F)C(=O)S1	x	x	3	-5	-2	x
Cn1c(C(=O)NCCCN2CCOCC2)cc2c(=O)n(C)c3ccccc3c21	0	15	7	u	x	-20%
O=c1c2ccccc2oc2ccc(NCCCN3CCOCC3)cc12	0	-4	-5	u	x	18%
CN(C)CCN(C(=O)c1ccc2c(c1)OCCO2)c1nc2c(Cl)cccc2s1	1	27	3	51*	3	-5%
Cc1ccc(OCC(=O)Nc2cccc(-c3nnc(-c4ccccc4)o3)c2)c(C)c1	x	x	-1	u	-1	7%
